Measurements as given in PubChem BioAssay AID1259343 (VanderVen Lab, College of Veterinary Medicine, Cornell …, 2017).
About 2,900 (47%) of roughly 6,200 compounds were called active. So high a share suggests a set chosen from earlier hits. This is one part of the list. Values without a mark were called inactive. Cut-off read from the data, not from the text of the source: active = inhibition above about 50%; inactive = the rest.

Assay: Mycobacterium tuberculosis growth inhibition, primary screen (AID 1259343)
Details: inhibition: at 10 µM, hits give high values; outcome: 10 uM

| Structure (SMILES) | inhibition |
| --- | --- |
| NC(N)=NN=C1c2ccccc2-c2ccccc21 | -74.8% |
| FC(F)Oc1ccc(C2=NNC(=NC3CC3)SC2)cc1 | 18.9% |
| O=C(Nn1cnc2ccccc21)c1ccccc1SC1CCS(=O)(=O)C1 (stereo not given) | -8.68% |
| CCCc1cc(=O)[nH]c(-n2nc(C)cc2NC(=O)CCc2ccccc2)n1 | -14.3% |
| O=C(N1CCC(Cc2ccc(-c3ccccc3)cc2)CC1)C(F)(F)C(F)F | 39.3% |
| N#CC(C#N)=NNc1ccccc1 | -41.6% |
| CCCCOc1c(I)cc(CNCCN(C)C)cc1OCC | -1.94% |
| C(=NNc1ccccc1)c1cnn(-c2ccccc2)c1 | 94.4% (active) |
| Cc1ccc(-n2ccnc(NCC(C)c3ccccc3)c2=O)cc1C (stereo not given) | 68.9% (active) |
| O=S(=O)(Nc1ccc(Cl)cc1)c1ccc(F)c(F)c1F | 95.7% (active) |
| CN(Cc1ccc(OC(F)F)cc1)S(=O)(=O)c1cccc(C#N)c1 | 28% |
| CCOc1ccc(OCCOc2ccccc2)cc1 | 92.8% (active) |
| CCc1cc(=O)[nH]c(-n2nc(C)cc2NC(=O)c2cc(=O)c3ccccc3o2)n1 | 34.9% |
| COCCNCc1c(-c2ccccc2)noc1N(C)C1CCCCC1 | 82.5% (active) |
| CS(=O)c1c(Cl)cccc1NC(=O)N1CCN(c2ncc(Cl)cc2Cl)CC1 (stereo not given) | -25.6% |
| O=C1Nc2ncccc2Oc2cc(F)cc(O)c21 | 81.3% (active) |
| c1nc(NC2CC3CC2C2CCCC32)c2sccc2n1 (stereo not given) | 30.1% |
| O=C1N(c2ccc3c(c2)OCO3)C(c2cccc(F)c2)C1(F)F (stereo not given) | 27% |
| Cc1nc(COc2ccc3c(-c4ccccc4F)noc3n2)cs1 | 62.8% (active) |
| c1ccc(-c2nc3c(NC4CCCCC4)nccc3[nH]2)cc1 | 76.1% (active) |
| Cc1cc(NC(=O)C2(C)CCOCC2)nc(C(C)C)n1 | -0.19% |
| Clc1ccc(C2CCCN(Cc3nc(-c4ccccn4)no3)C2)cc1 (stereo not given) | 73% (active) |
| O=c1ccc(-c2ccco2)nn1Cc1cccc2ccccc12 | 37% |
| Cc1n[nH]c(C)c1CCCCCCOc1ccc(F)cc1 | 87.3% (active) |
| Cc1cc(=O)[nH]c(-n2nc(C3CC3)cc2NC(=O)c2ccccc2)n1 | 100% (active) |
| O=C(c1cnn2ccccc12)N1CCCC(CCc2cccc(C(F)(F)F)c2)C1 (stereo not given) | 93.1% (active) |
| COc1cccc(Nc2nc(C(N)Cc3ccc(Cl)cc3)cs2)n1 (stereo not given) | 80.4% (active) |

| Structure (SMILES) | inhibition |
| --- | --- |
| Cc1[nH]n2c(=O)cc(C(C)(C)C)nc2c1-c1ccc(Cl)cc1 | 101% (active) |
| CCCNc1ncnc2c1c(-c1ccccc1)cn2-c1ccccc1 | 95.8% (active) |
| CCCc1cc(C(=O)N2C[C@H]3CC=C(C)C[C@H]3C2)ccn1 | 76% (active) |
| Cc1ccc(-c2cc(CNCc3ccco3)no2)c(C)c1 | 27.2% |
| CCSc1nnc(-c2ccc(Cl)cc2Cl)o1 | 100% (active) |
| C=CC[C@@H]1CC=C[C@@H](C)N1C(=O)c1cc(COc2ccc3sc(C)nc3c2)on1 | -45.8% |
| O=C(CN1CCc2ccccc21)NC(=O)NCc1ccccc1 | 20.7% |
| Cc1cccc(-c2ccc(NC(=O)C3CCN(C(=O)CCc4ccncc4)CC3)cc2)c1 | 85% (active) |
| OCC1CCCN(c2ncnc3sc4c(c23)CCCC4)C1 (stereo not given) | 20.6% |
| Cc1ccc(-c2cc(C(=O)N3CCCC3C3CCCC3)n[nH]2)s1 (stereo not given) | 31.1% |
| CC(Sc1n[nH]c(-c2cccs2)n1)c1ccc(F)cc1F (stereo not given) | 10.1% |
| CC(C)C1=CC2=CC[C@H]3[C@](C)(CO)CCC[C@]3(C)C2CC1 (stereo not given in full) | 82.5% (active) |
| O=C(NCCC(=O)N1CCCC1)c1ccc(-c2ccc(Cl)cc2)o1 | 86.7% (active) |
| Clc1ccc(-c2noc(CSc3ccc(Br)cc3)n2)cc1 | 66.5% (active) |
| CC(C)c1cccc(-c2nc3c(NCCc4ccncc4)nccc3[nH]2)c1 | 51.9% (active) |
| Cc1cccc(-c2ccc(NC(=O)C3CCN(C(=O)c4cscn4)CC3)cc2)c1 | 93% (active) |
| Cc1nc(C)c(Cc2ccccc2Cl)c(N2CCN(C(=O)c3cccc(Br)c3)CC2)n1 | 29.3% |
| O=C(NCc1ccccn1)Nc1cc(F)c(N2CCCC2)c(F)c1 | 38.7% |
| Cc1sc2nc(-c3ccco3)oc(=O)c2c1C | -5.77% |
| S=c1nn[nH]n1-c1cccc(Cl)c1 | 10% |
| N#Cc1ccc(OCC(O)Cn2nnc(-c3ccc(Cl)cc3)n2)cc1 (stereo not given) | 49.3% |
| O=C1CCC(=O)N1OCCOc1cccc(Oc2ccccc2)c1 | 72% (active) |
| COC(=O)CCn1c(=O)c2c(nc3n(CCc4ccccc4)c(C)cn23)n(C)c1=O | 2.78% |
| Cc1cccc(C)c1-c1ccc(-c2nn[nH]n2)cc1 | 70.6% (active) |
| O=c1c(Oc2ccc(Cl)cc2)coc2cc(O)ccc12 | 33.2% |
| OC1(c2cccs2)C[N+]2=C(SCC2)N1c1ccccc1 (stereo not given) | -3.48% |
| COc1ccc(NC(=O)c2ccsc2)cc1OC(F)F | 54.8% (active) |

| Structure (SMILES) | inhibition |
| --- | --- |
| Cc1nc2ccc(N)cc2s1 | 94.6% (active) |
| CC(C)N(C(=O)/C=C/c1c(Cl)cccc1Cl)C(C)C | 47.8% |
| N#Cc1cccc(NC(=O)C2C3CC4CC(C3)CC2C4)c1 (stereo not given) | 28.5% |
| CC(=O)Nc1nc(COc2ccc(Cl)cc2Br)cs1 | 41.2% |
| CC1Cc2cc(-c3cc(C(=O)O)no3)ccc2O1 (stereo not given) | 27.8% |
| CCc1ccc(CNC(=O)c2cc(C)sc2C)s1 | 54.8% (active) |
| COc1ccc(OCCSc2nnc(-c3ccc(OC)c(OC)c3)o2)cc1 | 91.1% (active) |
| Oc1cc(CCC2CCCCN2)cc(-c2ccncc2)c1 (stereo not given) | 45.4% |
| N#Cc1cccc(CSc2nnc(-c3cccc(Br)c3)o2)c1 | 5.74% |
| c1csc(COc2ccc3c(C4CC4)noc3n2)c1 | 82.4% (active) |
| N#Cc1ccc(NC(=O)Cc2cccc(C(F)(F)F)c2)cc1Cl | 8.71% |
| CSc1nc2ccc(N=Cc3ccc4ncccc4c3)cc2s1 | -22.5% |
| Cc1n[nH]c(C)c1CCCCCOc1cccc(Cl)c1 | 99.2% (active) |
| Cc1cc(C)c2nc(N3CCNCC3)sc2c1 | 97.1% (active) |
| CCOc1cccc(-c2cnc(NC(C)=O)cn2)c1 | 23.7% |
| Cc1nc(NCCNC(=O)Nc2ccc(F)c(Cl)c2)cc(N2CCCC2)n1 | 58.8% (active) |
| Oc1c(Cl)cc(Cl)cc1C=NNc1nc2ccccc2s1 | 101% (active) |
| CCOC(=O)CNc1c(-c2ccc(C(F)(F)F)cc2)nc2ccc(Br)cn12 | 24.2% |
| Cn1c(Sc2ncc(-c3ccc(F)cc3)[nH]2)c(C#N)c(=O)n(C)c1=O | -14.4% |
| c1ccc2c(c1)CCN(c1ncnc3c1oc1ccccc13)C2 | 19.2% |
| Cc1nn(-c2ccc(C(F)(F)F)cc2)c(C)c1[C@@H]1C=C[C@@H](NCc2ccc(N(C)C)cc2)C1 | 78.3% (active) |
| O=C(NCCc1ccc(Cl)s1)c1ccc(Cl)o1 | 79.6% (active) |
| O=C(NCc1ccccc1)c1c(O)nc2sccn2c1=O | 63.3% (active) |
| CCC(C)(C)C1CCC2(CC1)NCCc1c2[nH]c2ccccc12 (stereo not given) | 0.19% |
| O=C1C(=Cc2cccs2)CCCC1=Cc1cccs1 | 91.6% (active) |
| CCOc1ccc(OCCCCOc2ccccc2[N+](=O)[O-])cc1 | 83.2% (active) |
| CCOc1ccc(NC(=O)N2CCC(CCc3ccc(C(F)(F)F)cc3)CC2)cc1 | 78.8% (active) |

| Structure (SMILES) | inhibition |
| --- | --- |
| CNS(=O)(=O)c1ccc(C(=O)Nc2ccc(C)c(C)c2)o1 | -15.4% |
| COc1cccc(C(CN2CCN(C(=O)C=C(C)C)CC2)OCc2cccc(Cl)c2)c1 (stereo not given) | -4.3% |
| Oc1ccc(C=Nn2c(-c3ccco3)csc2=Nc2ccc(F)cc2F)c(O)c1 | 6.26% |
| CC(NC(=O)C1CC(c2cccc(F)c2)=NO1)c1ccc(F)cc1F (stereo not given) | 84.1% (active) |
| Cc1ccccc1N=C1NC(=O)C(Cc2ccccc2[N+](=O)[O-])S1 (stereo not given) | 56.7% (active) |
| CN(Cc1ccc(F)cc1F)C(=O)NCc1cccc(C(F)(F)F)c1 | 91% (active) |
| Nc1ncc(Cc2ccc(Br)cc2)s1 | 46.1% |
| CC(=O)NCCC1CCN(c2nncc(-c3ccc(Cl)cc3)n2)CC1 | 38% |
| O=C(c1cnn(-c2ccc(F)cc2)c1)c1ccccc1O | 42.7% |
| COc1ccc(NC(=O)N2CCN(CCCOC(c3ccc(Cl)cc3)c3ccc(Cl)cc3)CC2)cc1 | 10.1% |
| CSc1nc2c(c(=O)n(C)c(=O)n2C)n1CCCc1ccccc1 | 28.2% |
| Cc1ccccc1N1CCN(Cc2cc(C#CCO)cs2)C(C)C1 (stereo not given) | -56.2% |
| COc1ccc(C2N=C(c3ccccc3C)NO2)cc1O (stereo not given) | inactive |
| C=CC[P+](N(CCC)CCC)(N(CCC)CCC)N(CCC)CCC | 80% (active) |
| CCc1c(C)nc(-n2nc(C)cc2NC(=O)Cc2cccc3ccccc23)[nH]c1=O | 98.5% (active) |
| N#CC(=Cc1ccc([N+](=O)[O-])o1)C(=O)NCc1ccco1 | 49.5% |
| CCCCS(=O)(=O)N(C)Cc1ccc(-c2ccc(Br)cc2)o1 | 83.2% (active) |
| N#Cc1c(NC(=O)CC2(CC(=O)O)CCCC2)sc2c1CCCC2 | inactive |
| O=c1cc(O)c2ccccc2o1 | -50.4% |
| Cc1c(CN2CCCC(C(=O)Nc3cccc(-n4cccn4)c3)C2)[nH]c2ccccc12 (stereo not given) | 35.5% |
| N#Cc1ccc(OS(=O)(=O)c2cccc(F)c2)cc1 | 92.1% (active) |
| C=CC(=O)Nc1cccc(Sc2nc(Nc3ccc(N4CCN(C)CC4)cc3)ncc2Cl)c1 | 33.2% |
| COc1ccc(S(=O)(=O)N2CC3(C)CC2CC(C)(C)C3)cc1 (stereo not given) | 24.4% |
| Clc1cccc(-c2csc(NC3CC3)n2)c1 | 44.2% |
